Screening results: PubChem BioAssay, National Center for Advancing Translational Sciences (NCATS)
This is a sample that favours compounds with a hit; in the whole collection about 8.1% have one here.
Sfp inh = qHTS Assay for Inhibitors of Bacillus subtilis Sfp phosphopantetheinyl transferase (PPTase). hit rate 3.5% among 310,000. Potency, µM, inactives show largest response in the series, negative = inhibition, usual class: inhibitors. Biochemical Sfp PPTase activity, qHTS;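 further: the enzyme is Sfp with the accession as filed and its product quenches rhodamine fluorescence; 0% = enzyme reaction without inhibitor and -100% = no enzyme wells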
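Step 1, compound plus 15 nM Sfp-PPTase, 15 min, room temperature. Step 2, add rhodamine-CoA (5 uM) and BHQ-2-YbbR (12.5 uM). Step 3, read 525/598 nm fluorescence at 0 and 30 min.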
ClpP mod = qHTS Assay for Activators of ClpP | ATP-dependent Clp protease proteolytic subunit (Bacillus subtilis (strain 168)), P80244 | purified B. subtilis ClpP, FRET peptide cleavage, 20 min | Potency, µM (highest dose often 57.5 µM), without a hit: at the highest dose activity change, negative = active | hit rate 1.9% among 340,000 | AID 651965, 2013; active means well fitted falling curve with a large enough effect; inconclusive means small, poorly fitted or top-dose-only effect; inactive means no such curve, though single readings can be large or run the other way; further: the source files actives as falling curves though it sought activators and does not explain the sign; nearly all actives have a fitted effect of over 65% in size
Target sequence (P80244 whole entry, looked up): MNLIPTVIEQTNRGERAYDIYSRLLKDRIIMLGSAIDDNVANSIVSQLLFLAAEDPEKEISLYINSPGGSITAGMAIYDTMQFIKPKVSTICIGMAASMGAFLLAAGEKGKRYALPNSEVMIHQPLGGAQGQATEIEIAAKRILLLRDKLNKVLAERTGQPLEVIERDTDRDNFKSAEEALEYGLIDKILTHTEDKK
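Purified B. subtilis ClpP, 10 microg/mL final in Tris/HCl pH8 with KCl, BSA, glycerol and Tween-20, cleaved an Abz/nitrotyrosine-quenched decapeptide. Fluorescence (ex 320, em 430) was read at 0 and 20 min at room temperature. Delta was normalized to 5.8 microM ADEP and DMSO/no-enzyme controls.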
PINK1 expr mod = A Quantitative High throughput Screen to Identify Chemical Modulators of PINK1 Expression; PINK1 immunofluorescence, high-content cytometry, 24 h; Potency, µM (highest dose often 76.6 µM), inactives show at the top dose activation (PINK1 increase), actives largely listed as activators; hit rate 0.2% among 410,000; active means well fitted activation curve with a large enough effect; inconclusive means small, poorly fitted or top-dose-only effect; cell line not stated here; further: % of control where 0% means no effect; nearly all actives have a fitted effect of over 65% in size
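PINK1 protein, normally rapidly degraded, was detected by immunofluorescence after 24 hour compound treatment of a stable cell line. Titration data (5 concentrations) came from laser-scanning cytometry, with CCCP-treated wells as controls.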
Gal4-VP16 FLuc = VP16 counterscreen qHTS for inhibitors of ROR gamma transcriptional activity. Drosophila S2 Gal4-VP16 UAS-luciferase, luminescence, 20 h. hit rate 3.5% among 310,000. Potency, µM (titrated, usually from 53.6 µM), for inactives: at the highest dose activity, negative = inhibition, usual class: inhibitors;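 further: Gal4-VP16 expression switched on by copper sulfate through the metallothionein promoter; on the % scale 0 is the no-effect control and ±100 the full control effect; nearly all actives have a fitted effect of over 50% in size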
Epigenetic derep = Quantitative High-Throughput Screen for Regulators of Epigenetic Control. murine LDR cells, GFP reporter derepression, 30 h. Potency, µM (doses to about 53.9 µM), without a hit: top-dose GFP activation, hits mostly activators. hit rate 0.2% among 280,000. AID 1865, 2009; further: % of control where 0% means no effect; nearly all actives have a fitted effect of over 60% in size
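Readout is the number of GFP-expressing murine LDR cells, counted by cytometry following washing. Cells were treated with compound for 30 h at 37 C; the stably integrated CMV-GFP locus is normally silent.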
RORg inh = qHTS for inhibitors of ROR gamma transcriptional activity. hit rate 5.4% among 310,000. AID 2551, 2010. Nuclear receptor ROR-gamma (Mus musculus), P51450. Drosophila S2 Gal4-RORgamma UAS-luciferase reporter, 20 h. Potency, µM (highest dose often 53.6 µM), without a hit: at the top dose activity change, negative = inhibition, usual class: inhibitors; further: on the % scale 0 is the no-effect control and ±100 the full control effect; nearly all actives have a fitted effect of over 60% in size
Target sequence (P51450 whole entry, looked up, the tested form may be a part): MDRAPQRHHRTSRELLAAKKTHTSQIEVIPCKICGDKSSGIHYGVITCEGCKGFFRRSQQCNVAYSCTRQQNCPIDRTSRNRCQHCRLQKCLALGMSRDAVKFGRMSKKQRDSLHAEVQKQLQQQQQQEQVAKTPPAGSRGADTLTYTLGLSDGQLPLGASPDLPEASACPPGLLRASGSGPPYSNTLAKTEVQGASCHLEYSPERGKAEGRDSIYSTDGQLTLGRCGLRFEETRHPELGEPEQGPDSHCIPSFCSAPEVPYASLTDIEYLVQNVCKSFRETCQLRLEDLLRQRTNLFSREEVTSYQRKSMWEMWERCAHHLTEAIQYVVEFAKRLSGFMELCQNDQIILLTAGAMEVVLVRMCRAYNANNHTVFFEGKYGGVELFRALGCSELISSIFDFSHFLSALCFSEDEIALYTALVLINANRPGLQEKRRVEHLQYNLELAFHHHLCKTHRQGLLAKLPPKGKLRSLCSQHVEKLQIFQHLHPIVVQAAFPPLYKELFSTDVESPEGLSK
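Stable Schneider cell line, Gal4 DNA-binding domain fused to ROR gamma, UAS-luciferase. Cmpd 1 hr RT → CuSO4 700 uM final → 20 hr RT → luciferase reagent 10 min → luminescence.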
The depositor's hits bear a star; ? = inconclusive; nt = not tested or not shown; ! = not confirmed by another sample; [ ] = another dose, or the depositor's remark. Unless noted, the call rests on the fitted dose curve; in most records, active means well fitted curve in the direction sought with a large enough effect; inconclusive means small, poorly fitted or top-dose-only effect, or another doubt; inactive means no such curve, though single readings can be large; an effect the other way counts as inactive or inconclusive. Potency means the concentration at half of the fitted maximal effect.

SMILES | Sfp inh | ClpP mod | PINK1 expr mod | Gal4-VP16 FLuc | Epigenetic derep | RORg inh
CCOC(=O)c1c(NC(=O)c2ccco2)sc2c1CCCCC2 | ? | 35µM* | ? | 4% | 0% | 12%
CCN(CC)C(=S)SSC(=S)N(CC)CC | 3.5µM*! | 1% | 1% | 1µM* | 0.25µM* | 1.1µM*
CCOC(=O)C1Nc2ccc(Br)cc2C2C=CCC12 (stereo not drawn) | 28µM* | nt | 5% | -11% | nt | 16%
CC(C)OC(=O)c1cc2c(ccn2C)n1CC(=O)N(Cc1ccccc1)c1ccccc1 | -15% | 28µM* | 14% | ? | -2% | ?
O=c1nc2n(c3c1oc1ccccc13)Cc1ccccc1-2 | ? | nt | nt | -13% | 1% | -11%
CN(C)c1nc(N)nc(CSc2nc3cc(Cl)ccc3o2)n1 | -1% | -1% | 2%[38.3 µM] | 24% | 1% | 4%
CCCCN(CCCC)CCNC(=O)Cn1nc(C)n2c(cc3sccc32)c1=O | nt | -8% | -2% | nt | 1% | nt
Cc1cccc(/C=N/NC(=O)c2ccc(F)cc2)n1 | 40µM* | 1% | 0% | ? | nt | 7.1µM*
N=C1/C(=C\c2ccc(-c3ccc(C(=O)O)cc3)o2)C(=O)N=C2SC=C(c3ccccc3)N12 | 32µM* | -14% | 0% | 0% | 15% | 17%
S=C(NCc1cccs1)Nc1cccc(Cl)c1 | 28% | -1% | ? | ? | 1% | 20µM*
O=c1c2ccccc2nc(COc2ccccc2)n1/N=C/c1ccc(O)cc1O | -2% | 10% | 0% | -5% | 0% | -39%
O=C(Nc1sc2c(c1C(=O)O)CCCCC2)c1ccco1 | 16% | -4% | 0%[38.3 µM] | ? | -3% | -41%
FC(F)Oc1ccc(NC(=S)NN2CCOCC2)cc1 | 7% | 0% | -3% | 17% | 1% | -2%
Cc1ccc(Nc2nc3c(c(=O)[nH]2)CCCC3)cc1 | 9% | -1% | -1%[38.3 µM] | ? | -2% | 16%
Brc1ccc(CN2CCc3nc(Nc4ccccc4)ncc3C2)s1 | nt | -11% | 2% | nt | -1% | nt
CCCn1nnc(NC(=O)C(C)C)n1 | 27% | 1% | 1% | -2% | 1% | 12%
COc1ccc(C2CC(c3ccc(F)cc3)n3nc(NC(=O)c4ccco4)nc3N2)cc1 (stereo not drawn) | 13% | 0% | 2% | 13µM* | -2% | 7.1µM*
CCCSc1nc(O)c(C2OC(=O)c3c2ccc(OC)c3OC)c(=O)n1-c1ccccc1 (stereo not drawn) | 16% | -6% | 0% | 9% | -3% | -11%
CC(C)CNc1nc(NC(C)(C)C)nc(Oc2ccc(=O)n(-c3ccccc3)n2)n1 | nt | 0% | 1% | nt | -1% | nt
CCOC(=O)C1CCN(C(=O)C2CCN(C3=NS(=O)(=O)C(c4ccc(C)c(C)c4)=C3C)CC2)CC1 | nt | -1% | 3% | nt | 3% | nt
O=S1(=O)N=C(N/N=C/C=C/c2ccccc2)c2ccccc21 | 6% | -4% | -1% | 0.63µM* | 0% | 0.4µM*
CN1C(=O)/C(=C/C=C2/CCCN2C)N(C)C1=S | 79µM* | nt | 0% | 30% | 0% | 38%
CCOC(=O)c1cccc(NC(=O)C(C)n2nc(C)c3c(C)n(-c4ccccc4)nc3c2=O)c1 (stereo not drawn) | nt | -7% | -1% | nt | 4% | nt
CN1CCN(C(=S)c2ccc(-c3cc(Cl)ccc3Cl)o2)CC1 | ? | 1% | 1% | -8% | -1% | -4%
CCn1c(=O)c(C(=O)NNC(=O)c2ccc(Cl)cc2Cl)c(O)c2ccccc21 | 23% | nt | 2% | ? | nt | 10µM*
SMILES | Sfp inh | ClpP mod | PINK1 expr mod | Gal4-VP16 FLuc | Epigenetic derep | RORg inh
CC(C)(C)c1ccc(C(=O)NCCc2csc(-c3ccc(Cl)cc3)n2)cc1 | nt | ? | 5% | nt | -1% | nt
O=C1NNC(c2ccccc2)=N/C1=C\c1ccco1 | 35µM* | nt | 3% | -6% | 0% | 30%
Cc1ccc(C)c(CN2CCCNC2=O)c1 | 50µM* | -3% | -2%[38.3 µM] | -13% | -2% | 0%
COc1ccc(C(c2nnnn2C2CCCC2)N2CCC(C)CC2)c(OC)c1 (stereo not drawn) | 5% | 18µM* | ? | nt | 0% | -11%[0.365 µM]
COc1ccc(C(=O)NNC(=S)NC(=O)c2ccc(Cl)cc2)cc1 | nt | nt | 1% | nt | nt | nt
Cn1cnc(Sc2ncnc3nc[nH]c23)c1[N+](=O)[O-] | 40µM* | -1% | 1% | -2% | 0% | -2%
Cc1ccc2c(CC(=O)N3CCOc4ccc(CN5CCOCC5)cc4C3)cc(=O)oc2c1 | nt | nt | 0% | nt | nt | nt
Cc1cnc(C)c(-c2cc(F)cc3c2OC(CNC(=O)CN2CCCC2)C3)n1 (stereo not drawn) | nt | nt | -1% | nt | nt | nt
N#CSCC(=O)c1cccc2ccccc12 | -23% | -12% | 1% | ? | 16% | 11µM*
CC(=O)N1N=C(c2ccc(Br)cc2)OC1(C)CC(=O)Nc1ccccc1 (stereo not drawn) | 5% | 25µM* | 1% | -17% | 0% | 15%
CN(Cc1cc(=O)n2ccsc2n1)Cc1nc2ccccc2c(=O)[nH]1 | 4.5µM* | nt | -1% | ? | 1% | 7.9µM*
Cc1ccc(N=Nc2ccc(O)c(/C=N\NC(=O)c3ccc(N)cc3)c2)cc1C | 11% | 0% | 9%[38.3 µM] | 2.2µM* | 1% | 3.2µM*
CCc1ccccc1OCC(=O)Nc1ccc(N2CCCC2)cc1C | nt | nt | 28µM* | nt | nt | nt
CCn1cc(C(=O)NCCCO)c(=O)c2cc(F)c(N3CCN(C)CC3)cc21 | 11% | 4% | -1% | 5% | nt | -12%
COc1ccc2nc(NC(=O)Nc3cccc4ccccc34)sc2c1 | 17% | 4% | 10% | -18% | -4% | -16%
CN(C)CCCN(C(=O)c1ccc2c(c1)CCCC2)c1nc2ccc(Cl)cc2s1 | 35µM* | -20% | -4% | ? | 14% | ?
Cc1cc(=O)oc2cc(NC(=O)C(C)Oc3cccc(Cl)c3)ccc12 (stereo not drawn) | nt | 10µM* | 8% | nt | nt | nt
CCn1c(/C=N/n2cnnc2)nc2ccccc21 | 10% | 28µM* | 0%[38.3 µM] | -5% | 2% | 10%
